Screening data from PubChem.
IL1B cytotox = toxic to HUVEC cells under IL-1B stimulation; HUVEC cell count loss, Hoechst imaging, IL-1B stimulated; cell count reduction, % at 2 µM; 94,000 tested, 0.41% active; AID 845;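 active = cell count reduction more than 3 SD above the screen-wide mean, cut at about 70% in these data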;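 also: normalized per plate to untreated control cells as the no-loss baseline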
IL1B NFkB pot = enhances IL-1B driven NFkB nuclear translocation; HUVEC IL-1B NFkB p65 nuclear translocation imaging; activation, % at 2 µM; 94,000 tested, 0.3% active;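 active = activation above 40%, about the mean plus 3 SD, also judged a hit on visual image review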;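 also: percent activation is computed from the nuclear over cytoplasmic p65 intensity ratio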
Cav32 inh = inhibitors of human Cav3.2 T-type calcium channel; O95180; Cav3.2-expressing cells, Fluo-4 calcium fluorescence FDSS; hits give low values; B-score at 10 µM; 100,000 tested, 4% active; AID 449739;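 active = single-dose well whose peak fluorescence ratio is a statistical outlier from its plate by either plate-standardised score or position-corrected B-score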
NFkB transloc inh = blocks IL-1B driven NFkB nuclear translocation in HUVEC cells; AID 796; HUVEC IL-1B NFkB p65 nuclear translocation imaging; inhibition, % at 2 µM; 94,000 tested, 0.43% active;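 active = inhibition above about 30% together with a positive call from visual inspection of the well image, limit read from the data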;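 also: nuclear over cytoplasmic p65 intensity ratio measured by imaging; 0% = IL-1B stimulated DMSO wells and 100% = unstimulated DMSO wells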
Active calls of the source: *; u = inconclusive; x = no result given. Rows were chosen to be rich in hits. Some 4.4% of all compounds tested hit in one or more screens of this group.

SMILES	IL1B cytotox	IL1B NFkB pot	Cav32 inh	NFkB transloc inh
O=C(CCc1ccccc1)Nc1cc(C(F)(F)F)ccc1Cl	-25.2	6.6	-1.11	-6.6
COC(=O)c1cccc(N(C(=O)c2cnccn2)C(C(=O)NC2CCCCC2)c2cn(C)nc2C)c1 (stereo not drawn)	-10.9	-11.1	1.05	11.1
Cc1ccc(S(=O)(=O)NCCN=C(CN2CCCC2)NS(=O)(=O)c2ccc(C)cc2)cc1	15.2	2.6	0.161	-2.6
COc1ccc(Cn2cnc3c([N+](=O)[O-])c(C)c(C)cc32)cc1	x	x	-6.18*	x
CCn1cc(/C=N/NS(=O)(=O)c2ccc(OC)cc2)c(C)n1	0.3	-0.4	0.457	0.4
CC(=O)Nc1ccccc1N(C)S(=O)(=O)c1ccc(C)cc1	-7.3	-0.7	0.312	0.7
COc1ccc(C2=Nn3c(nnc3-c3ccc(OC)cc3)SC2)cc1	3.5	2.3	-7.23*	-2.3
COc1ccc(CN2CCn3ncc(C(=O)Nc4cccc(C)c4)c3C2=O)cc1	-25.4	-1.1	-5.53*	1.1
Cc1ccc(CCNC(=O)C2CCCN(C(=O)c3cc4sccc4n3C)C2)cc1 (stereo not drawn)	4.5	28.9	-4.82*	-28.9
CC(C)CCn1c(Cl)nc2c1c(=O)n(C)c(=O)n2C	-8.4	-8.4	-1.75	8.4
O=C(CSCC(=O)N1CCN(c2ccccc2)CC1)Nc1nc(-c2ccc(Cl)s2)cs1	-6.7	0.2	-5.63*	-0.3
CC1=C(C)CS(=O)N(S(=O)(=O)c2ccccc2)C1 (stereo not drawn)	1.3	19.4	-7.88*	-19.4
Cc1csc(NC(=O)CSc2ncnc3c2cnn3-c2ccccc2Cl)n1	-7.2	4.8	-5.54*	-4.8
Cn1c(C(=O)N2CCCC(C(=O)NCCCc3ccccc3)C2)cc2sccc21 (stereo not drawn)	-13.3	17.8	-4.2*	-17.8
Cc1cc(C)c(Cc2c(C)nc3c(C(=O)NCc4ccco4)cnn3c2C)c(C)c1	-8.0	15.8	-0.079	-15.8
Cc1cc(C(F)(F)F)nc(NCc2ccc(F)cc2)n1	-16.6	-4.6	-5.37*	4.6
Cc1ccccc1CSCC(=O)NC(=O)NCc1ccco1	x	x	-2.62	x
Cc1c(Cl)cccc1NC(=O)C1NC(=O)CC1c1ccccc1 (stereo not drawn)	-7.6	18.9	x	-18.9
CC1=C(C(=O)OC(C)C)C(c2cccc(F)c2)N2C(=O)C(C)SC2=N1 (stereo not drawn)	-11.3	3.8	-2.28	-1.7
Cc1ccc(SCC(=O)NCCSC(C)(C)C)cc1	-18.5	2.4	0.0131	-2.4
CCc1ccccc1OCc1nnc(N)s1	x	x	-0.387	x
N#Cc1c(SCc2ccccc2)nc(N2CCOCC2)c2c1CCCC2	21.6	-8.0	-5.4*	8.0
CCOC(=O)CN1C(=O)C(Sc2n[nH]c(-c3ccc(O)cc3)n2)CCc2ccccc21 (stereo not drawn)	0.3	5.1	-6.47*	-5.1
CSc1ccccc1NC(=O)CN(C1CCCCC1)S(C)(=O)=O	-199.1	-1.7	0.714	1.7
COc1ccc(-c2nnc3n2N=C(C)CS3)cc1	10.1	u	x	-52.2
SMILES	IL1B cytotox	IL1B NFkB pot	Cav32 inh	NFkB transloc inh
O=C(NCC1COc2ccccc2O1)C1C2C=CC3(CN(Cc4ccccc4Cl)C(=O)C13)O2 (stereo not drawn)	x	x	-8.66*	x
CC1=C(C(=O)OC(C)C)C(c2ccc(Br)s2)NC(=O)N1C (stereo not drawn)	-5.6	6.8	-4.44*	-6.8
CCOc1ccccc1N1CCN(c2nc3ccccc3nc2C(C#N)C(=O)OC)CC1 (stereo not drawn)	10.3	-6.4	-7.62*	6.4
COc1cccc(CSc2nc3ccccc3cc2C=O)c1	71.9*	-43.0	-0.756	43.0*
C[C@]12CC[C@@H]3c4ccc(O)cc4CC[C@H]3[C@@H]1C[C@@H](O)[C@@H]2O	x	x	-4.57*	x
O=C(Nc1nnc(C2CCCCC2)s1)c1cccs1	18.5	-8.8	0.254	8.8
COc1cc2c(O)c3c(c(-c4ccc5c(c4)OCO5)c2cc1OC)C(=O)OC3	-7.5	-9.7	-4.21*	9.7
CCCn1nc(NC(=O)c2cccs2)c2cc3cc(OC)ccc3nc21	-3.0	13.8	-0.137	-13.9
Cc1ccc(-c2nn(-c3cc(Cl)ccc3[N+](=O)[O-])c(=O)c3ccccc23)cc1C	-10.3	-2.0	-4.6*	2.0
COc1ccc(N2C(=O)CC2(/C=C/c2ccccc2OC)C(=O)NC2CCCC2)cc1 (stereo not drawn)	-25.8	26.8	-5.39*	-26.8
CN(C)c1ccc(C(c2nnnn2CCOC(=O)Nc2ccc(Cl)cc2)N2CCOCC2)cc1 (stereo not drawn)	9.1	12.7	-4.12*	-12.7
CCOC(=O)C1=C(C)N=C2SC(C)C(=O)N2C1c1cccc(F)c1 (stereo not drawn)	-4.8	17.9	-6.49*	-17.9
O=[N+]([O-])c1ccc(N2CCCCCC2)c([N+](=O)[O-])c1	-18.9	-7.0	-4.75*	7.0
Cc1cc(C(F)(F)F)nc(SCC(=O)NC2=NC(=O)C(C)S2)n1 (stereo not drawn)	-18.5	3.4	-0.0114	-3.4
O=S(=O)(c1cccc2nsnc12)N1CCc2ccccc21	3.8	8.3	-1.75	-8.3
COc1ccc(Cl)cc1NC(=O)CCc1ccccc1	-5.3	-10.4	-4.59*	10.4
O=C(Cc1ccccc1)N[C@@H](Cc1ccc(O)cc1)C(=O)O	x	x	-0.111	x
Cc1coc(C)c1C(=O)CC1(O)C(=O)N(Cc2ccccc2)c2ccccc21 (stereo not drawn)	-16.9	5.7	-4.61*	-5.7
COC(=O)c1nn(-c2ccc(Cl)cc2)c(=O)cc1Sc1ccccn1	-46.5	8.7	0.199	-8.7
O=C(c1cn(-c2ccccc2)nc1-c1cccs1)N1CCN(c2ccc(F)cc2)CC1	-5.6	10.2	x	-10.2
Cc1nnc(NC(=O)CCC(=O)NCc2ccco2)s1	-15.2	8.5	0.0208	-8.5
Cc1c(/C(O)=C2/C(=O)C(=O)N(CCN3CCOCC3)C2c2cccnc2)cnn1-c1ccccc1 (stereo not drawn)	2.3	59.6*	x	-59.6
NC(=O)[C@@H]1CCCNc2c(I)cc([N+](=O)[O-])cc2C(=O)N[C@@H](Cc2ccccc2)C(=O)N[C@@H](Cc2cnc[nH]2)C(=O)N1	x	x	0.442	x
Cc1ccccc1-n1ncc2c(SCC(=O)NCc3cccs3)ncnc21	-12.3	104.6*	-1.31	-104.6
Cc1oc2ccc(NS(=O)(=O)c3ccc(C(C)(C)C)cc3)cc2c1C(=O)Nc1ccccc1	11.5	14.5	x	-14.5
SMILES	IL1B cytotox	IL1B NFkB pot	Cav32 inh	NFkB transloc inh
C/C(=N\OC(=O)c1ccc(F)cc1)c1nccs1	5.1	-0.5	-0.912	0.5
O=C(c1ccccc1)c1ccc(OCCn2cnc3ccccc3c2=O)cc1	-9.0	10.9	-0.000471	-10.9
Clc1ccc(-c2nc3cnccn3c2NC2CCCC2)cc1	7.5	-26.4	-5.02*	26.4
CC(C)CN(CC(C)C)S(=O)(=O)c1cc([N+](=O)[O-])ccc1N1CCCCCC1	5.9	3.3	-5.2*	-3.3
COc1ccccc1CN1C(=O)[C@@H]2Cc3c([nH]c4ccccc34)C(C)(C)N2C1=O	x	x	0.687	x
CC(=O)C(Sc1ccc2nnc(-c3ccc(F)cc3)n2n1)C(C)=O	2.7	-6.6	1.38	6.6
Cc1cccc(N2C(N)=C(C#N)C(C#N)(C#N)C2c2ccccc2)c1 (stereo not drawn)	-26.3	3.5	x	-3.5
CCCCC(=O)NC(c1cccc([N+](=O)[O-])c1)c1c(OC(C)=O)ccc2ccccc12 (stereo not drawn)	-19.4	20.0	-7.73*	-20.0
